EWS-Fli block: inhibitors of EWS/Fli oncoprotein transcriptional activity; AID 651661; inhibition, % at 12.6 µM; actives 0.67% (n = 350,000); A673 NR0B1-luciferase reporter, viability-normalised;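 active = mean inhibition of at least 50% after viability correction, with every replicate also passing that limit; inconclusive = mean reaches 50% but only one of two replicates passes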;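 also: firefly luciferase signal divided by Alamar Blue viability fluorescence both relative to DMSO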
MITF TRPM1 HTS: increases MITF-driven TRPM1 promoter luciferase signal | SK-MEL-5 TRPM1-promoter luciferase, 24 h; % of positive control, neutral wells = 0 | activation, % at 12.5 µM | actives 0.75% (n = 300,000) | AID 588334;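 active = mean activation of at least 80% with every replicate also reaching 80%; inconclusive = mean reaches 80% but some replicate falls short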;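 also: 0% = neutral control wells and 100% = parthenolide positive control wells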
esBAF inh: blocks esBAF chromatin remodeling in mouse ES cells | Bmi1-luciferase knock-in reporter, 24 h; 100% = twice the neutral-well signal | reporter increase, % at 12.5 µM | actives 2% (n = 350,000); in the data active = activation above about 40%; inconclusive = no clear call, values can overlap the other calls;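 also: 0% = median of the plate's neutral control wells and 100% = double that signal; a rise in the Bmi1 reporter signal indicates esBAF inhibition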
Wnt bcat act: activators of Wnt/beta-catenin signaling; actives 1.2% (n = 300,000); activation, % at 9.35 µM; Wnt/beta-catenin reporter cell assay, activator, plate reader; in the data active = activation above about 30%, passing the limit was not always enough; inconclusive = no clear call, values can overlap the other calls;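 also: 0% = neutral control wells and 100% = positive control wells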
MITF TRPM1 inh: MITF TRPM1 promoter inhibition in SK-MEL-5 cells | inhibition, % at 12.5 µM | SK-MEL-5 TRPM1 promoter luciferase, 24 h | actives 0.83% (n = 330,000);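 active = mean inhibition across replicates of 60% or more, whatever share of single replicates reaches that level; inconclusive = some that reach 60%, reason not given; inactive = mean inhibition across replicates below 60%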
PAX8 reporter: inhibitors of PAX8 transcriptional activity in RMG-I cells; RMG-I TPO-luciferase reporter, SteadyGlo, 24 h; inhibition, % at 12.6 µM; actives 1.2% (n = 360,000);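 active = mean replicate inhibition at least 60% with every replicate also reaching 60%; inconclusive = only one of the two criteria is met; inactive = mean below 60% and not all replicates reaching 60%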;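 also: luciferase light reporting Pax8 driven TPO promoter activity; plate controls were median of neutral control wells for no effect and mitoxantrone controls for full effect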
Numbers without * were called inactive; ? = inconclusive; . = no result given. Only some compounds are listed: those with a hit (about 4% of all), similar ones and a draw of the others.

SMILES	EWS-Fli block	MITF TRPM1 HTS	esBAF inh	Wnt bcat act	MITF TRPM1 inh	PAX8 reporter
CC(C)NC(=O)Nc1ccc2c(c1)C(=O)N([C@@H](C)CO)C[C@@H](C)[C@H](CN(C)S(=O)(=O)c1cccs1)O2	-2.3	.	-0.8	.	.	.
COc1ccc(/C(N)=N/OC(=O)c2cccc([N+](=O)[O-])c2C)cc1OC	.	11.4	.	.	-8.7	.
COc1ccc(NC(=O)N(C)C[C@@H]2OCc3ccccc3-c3ccccc3C(=O)N([C@@H](C)CO)C[C@H]2C)cc1	-3.1	.	5.5	.	.	.
COc1ccc2sc3cccc(NCCN(C)C)c3c(=O)c2c1	-25.2	.	.	-1.1	.	-38.0
O=C(NCCc1cccc(Cl)c1)c1cccs1	-98.8	?	63.5*	-1.5	-80.6	-179.9
N#C/C(=C/c1ccc(N2CCOCC2)o1)c1ccc(Cl)cc1	.	105.9*	?	-14.5	-93.6	.
Cc1cc(=O)oc2cc(NC(=O)c3ccc(OC(F)F)cc3)ccc12	-63.4	86.1*	57.0*	10.9	-82.7	-102.2
O=C(Cc1ccncc1)N[C@H]1CC[C@@H](CCn2cc(-c3ccccc3F)nn2)O[C@H]1CO	0.3	.	7.7	.	.	0.7
CC(C)NC(=O)Nc1ccc2c(c1)C(=O)N([C@@H](C)CO)C[C@@H](C)[C@@H](CN(C)C(=O)c1ccncc1)OCCCC[C@H](C)O2	.	.	.	.	.	-14.9
CC(=O)N(C)C[C@H]1Oc2cc(C#CC3CC3)ccc2S(=O)(=O)N([C@@H](C)CO)C[C@H]1C	-8.0	.	3.3	.	.	.
Cc1ccc(CNC(=O)c2ccc3c(=O)c(O)c(-c4ccc(C)cc4)[nH]c3c2)cc1	8.7	-54.9	-26.5	-5.0	56.0	70.0*
COc1ccc(O)c(/C=N/NC(=O)c2cccc(N3CCCC3=O)c2)c1	-19.0	-26.9	5.9	1.2	30.0	22.3
C[C@H]1CN([C@@H](C)CO)S(=O)(=O)c2ccc(/C=C/c3ccccc3)cc2O[C@H]1CN(C)C(=O)c1ccncc1	13.2	.	-1.5	.	.	.
C[C@@H]1CN([C@@H](C)CO)C(=O)c2cc(NC(=O)Nc3ccc4c(c3)OCO4)ccc2O[C@@H](C)CCCCO[C@H]1CN(C)Cc1ccncc1	-9.4	.	57.2*	.	.	1.3
Fc1ccc2nc3[nH]c4ccccc4c3nc2c1	.	.	34.7	99.5*	-24.1	-115.9
C[C@@H]1CN([C@H](C)CO)S(=O)(=O)c2ccc(Br)cc2O[C@H]1CN(C)C(=O)C1CCC1	-8.4	.	.	.	.	.
CN(C)C(=O)c1cc2c(c(-c3cccc(-c4ccccc4)c3)n1)[C@H](CCO)N([S@@](=O)C(C)(C)C)C2	-4.4	.	.	.	.	-12.8
COc1ccc(C(=O)Nc2ccc(Cl)c(Cl)c2)c(OC)n1	.	45.9	65.5*	16.2	-46.9	.
O=C(Nc1ccc(Cl)cc1[N+](=O)[O-])c1ccc2c(c1)OCCO2	-39.9	69.1	?	27.6	-75.6	-96.3
O=C(Nc1ccc(N2CCN(Cc3ccccc3F)CC2)cc1)c1ccccc1[N+](=O)[O-]	2.8	-10.3	.	-1.0	6.7	8.4
CCOC(=O)CSC1=C(C#N)C(C)C2=C(CCCC2=O)N1 (stereo not drawn)	.	.	62.3*	.	5.5	.
C=C1C(=O)OC2/C=C(/C)CC/C=C(/C)CCC12 (stereo not drawn)	2.3	.	.	.	.	98.3*
CC(=O)c1ccc(NC(=O)NC2CCCCCCC2)cc1	-78.6	73.9	68.2*	?	-81.8	-194.8
CS(=O)(=O)c1ccc(-c2cccc(NC(=O)c3ccc(Br)o3)c2)nn1	9.8	-16.5	.	-5.2	16.3	12.8
Cc1nc([N+](=O)[O-])c(Sc2nc3ccccc3n2C)n1Cc1ccccc1	.	-59.4	.	.	63.0*	44.5
SMILES	EWS-Fli block	MITF TRPM1 HTS	esBAF inh	Wnt bcat act	MITF TRPM1 inh	PAX8 reporter
COc1ccc(NC(=O)CCOc2ccccc2)cc1	.	112.3*	49.2*	.	-101.3	.
Cc1c(O)ccc2c(CN3CCN(Cc4ccccc4)CC3)cc(=O)oc12	-8.5	6.0	4.8	1.5	-3.0	0.2
O=C(CCSc1ccccn1)Nc1ccc(Br)cc1	-76.3	58.4	.	61.7*	-61.3	-72.8
CC(C)NC(=O)Nc1ccc2c(c1)CC(=O)N([C@H](C)CO)C[C@@H](C)[C@@H](CN(C)C(=O)Nc1ccc(F)cc1)O2	-1.9	.	-6.3	.	.	-24.7
COc1cccc(-c2ccc([C@H]3[C@@H](CO)N4C(=O)CN(C(=O)CN5CCOCC5)C[C@@H]34)cc2)c1	1.8	.	.	.	.	-28.3
Cc1nn(-c2ccccc2)c(N)c1N=Nc1cccnc1	-88.3	96.8*	.	11.4	-98.9	-167.8
CN(C)CCN(C(=O)CCS(=O)(=O)c1ccccc1)c1nc2c(F)cccc2s1	5.6	11.4	4.9	-1.5	-11.5	6.8
COc1ccc(C(C#N)=Cc2ccc(N(C)CCC#N)cc2)cc1	-62.0	.	77.0*	31.0*	.	-103.5
CC(C)(C)c1ccc(-n2nc(C#N)c(Cl)cc2=O)cc1	57.8*	-97.4	.	-8.8	98.2*	111.5*
C[C@@H]1CCCCO[C@H](CN(C)C(=O)Nc2ccc3c(c2)OCO3)[C@H](C)CN([C@@H](C)CO)C(=O)c2cc(NC(=O)Cc3ccccc3)ccc2O1	13.1	.	-1.8	.	.	22.5
CCN(CC)Cc1cc(Nc2c3ccccc3nc3c4ccccc4n(C)c23)cc(CN(CC)CC)c1O	-2.9	-78.5	-2.5	-1.4	78.0*	15.9
CC(C)CC#Cc1ccc2c(c1)O[C@@H](CN(C)C(=O)CN(C)C)[C@@H](C)CN([C@@H](C)CO)S2(=O)=O	7.1	.	-2.7	.	.	.
COc1ccc(C(=O)N/C(=C\c2cn(C)c3ccccc23)C(=O)OCC(C)C)cc1	11.6	2.5	.	-2.2	-3.2	69.9*
COc1ccc2c3c([nH]c2c1)[C@H](CO)N(Cc1ccncc1)CC31CCN(C(=O)Cc2ccncc2)CC1	0.9	.	.	.	.	9.7
Cc1ccc(/C=N/N2CCN(c3ccccc3)CC2)cc1	-82.4	73.4	.	6.6	-77.3	-94.8
COc1ccc(C(NC(C)=O)c2cc(Cl)c3cccnc3c2O)cc1OC (stereo not drawn)	9.5	-38.9	.	-1.5	39.9	17.7
c1ccc(-c2nn3c(-c4ccccc4)nnc3s2)cc1	.	.	0.2	.	5.6	.
O=C(N/N=C/c1ccccn1)c1cc([N+](=O)[O-])cc([N+](=O)[O-])c1	6.9	-64.5	7.0	3.7	67.4*	10.6
COc1ccc(NC(=O)Cn2ncc(Cl)c(Cl)c2=O)cc1S(=O)(=O)N1CCOCC1	38.6	5.6	7.3	-11.8	-5.1	83.5*
C[C@@H]1CN([C@@H](C)CO)C(=O)c2cc(NC(=O)C3CCCCC3)ccc2O[C@@H](C)CCCCO[C@@H]1CN(C)C(=O)Cc1ccccc1	-9.2	.	7.4	.	.	9.9
CS(=O)(=O)c1ccc(C(=O)OCC(=O)NC23CC4CC(CC(C4)C2)C3)cc1[N+](=O)[O-]	.	-46.8	13.2	.	45.4	52.6
COc1cc(OC)cc(C(=O)Oc2ccc(/C=N/Nc3nc4ccccc4s3)cc2OC)c1	.	0.4	.	41.0*	-2.4	-83.9
Cc1ccc(S(=O)(=O)N(C)C[C@H]2Oc3ccc(NC(=O)Nc4ccccc4)cc3CC(=O)N([C@H](C)CO)C[C@@H]2C)cc1	-2.2	.	2.2	.	.	20.9
C[C@@H]1CN([C@@H](C)CO)C(=O)c2cccc(NC(=O)c3ccc(-c4nccs4)cc3)c2O[C@H]1CN(C)Cc1ccccc1	15.2	.	11.8	.	.	.

Assay outcomes from PubChem.
